Screening results from PubChem BioAssay.
MEKK3 PB1 HTS = raises or lowers MEK5 binding to the human MEKK3 PB1 domain | bead-based flow cytometry, Alexa488-MEK5 binding to MEKK3; actives lie on both sides; 0 = blocked by unlabeled MEK5, 100 = vehicle | 1.4% of 290,000 active | binding response (% of control), % at 10 µM | Q99759;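 active means binding response more than 3 SD above or below the average of its plate-row segment, actives on both sides; inconclusive means wells at one plate position flagged as instrument error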;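 further: Alexa488 bead fluorescence after subtracting the streptavidin-only scavenger bead signal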
MEKK2 mut-MEK5 = signal of MEK5 binding to mutant human MEKK2 PB1 domain. bead flow cytometry, Alexa488-MEK5 binding to MEKK2 mutant. AID 1530. 0.35% of 290,000 active. percent response, % at 10 µM; in the data active means percent response above about 24%, passing the limit was not always enough
MEKK2wt PB1 HTS = raises or lowers MEK5 binding to wildtype human MEKK2 PB1 domain | Q9Y2U5 | binding response (% of control), % at 10 µM | 1.1% of 290,000 active | bead flow cytometry, Alexa488-MEK5 binding to MEKK2 WT; actives lie on both sides; in the data active means binding response below about 67% or above about 130%; inconclusive means no clear call, values can overlap the other calls; inactive means in between
Rce1 inh = inhibitors of yeast Ras-converting enzyme | Q03530 | yeast membranes, quenched prenylated peptide cleavage fluorescence | calls only | 0.27% of 290,000 active | AID 2563;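 active means fall in fluorescence gain of 50% or more versus controls, with final raw signal at or below 3038400; inconclusive means same 50% fall but final raw signal above 3038400; inactive means fall in fluorescence gain under 50%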
Target sequence (Q03530 whole entry, looked up): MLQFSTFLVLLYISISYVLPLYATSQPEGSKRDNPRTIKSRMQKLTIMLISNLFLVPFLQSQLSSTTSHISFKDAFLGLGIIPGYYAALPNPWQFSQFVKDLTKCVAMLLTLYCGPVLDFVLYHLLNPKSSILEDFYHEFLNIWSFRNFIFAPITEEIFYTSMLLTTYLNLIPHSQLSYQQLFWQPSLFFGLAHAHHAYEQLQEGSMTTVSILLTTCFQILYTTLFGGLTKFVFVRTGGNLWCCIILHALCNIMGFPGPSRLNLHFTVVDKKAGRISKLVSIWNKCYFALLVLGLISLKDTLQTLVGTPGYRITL
UBC13 inh = blocks human UBC13 polyubiquitin chain formation; inhibition, % at 20 µM; 0.47% of 330,000 active; TR-FRET; in the data active means inhibition above about 45%, passing the limit was not always enough; inconclusive means no clear call, values can overlap the other calls
Target sequence (P61088 whole entry, looked up): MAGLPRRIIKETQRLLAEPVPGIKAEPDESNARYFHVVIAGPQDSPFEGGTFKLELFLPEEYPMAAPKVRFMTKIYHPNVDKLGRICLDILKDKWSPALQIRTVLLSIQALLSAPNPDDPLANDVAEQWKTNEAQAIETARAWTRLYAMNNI
Casp3 UBC13 ctr = counter-screen for UBC13 inhibitors: human caspase-3 inhibition; shares compounds with UBC13 inh; Recombinant caspase-3, Caspase-Glo 3/7 luminescence, 60 min; inhibition, % at 20 µM; 4% of 1,400 active; AID 488856;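 active means mean inhibition across replicates above about 26%, limit read from the data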
UBC13 confirm = human UBC13 polyubiquitin inhibition, confirmed; shares compounds with UBC13 inh; UBC13 polyubiquitination, TR-FRET, biochemical; inhibition, % at 10 µM; 68% of 1,400 active; in the data active means inhibition above about 45%; inconclusive means no clear call, values can overlap the other calls
Of the large screens only hits and unclear results are named; the others gave an inactive call (follow-up assays come after a bar, where shown). The list is not random: actives were taken first. Their share in the collection is about 2.5%.

COc1cc(OC)c(-c2sc(Nc3ccccc3)n[n+]2-c2ccc(F)cc2)cc1OC	none
CCCCc1oc2ccccc2c1C(=O)c1cc(I)c(OCCN(CC)CC)c(I)c1	MEKK2 mut-MEK5 51, MEKK2wt PB1 HTS 163, UBC13 inh 68 | Casp3 UBC13 ctr inactive | UBC13 confirm 58
O=C1NC(=O)/C(=C/C(=O)N2CCOCC2)S1	none
COc1ccc(CCNC(=O)c2cccc([N+](=O)[O-])c2)cc1OC	none (no result: MEKK3 PB1 HTS, MEKK2 mut-MEK5, MEKK2wt PB1 HTS)
Nc1c(C(=O)Nc2ccccc2)c2nc3ccccc3nc2n1CCCN1CCOCC1	UBC13 inh 64.1 | Casp3 UBC13 ctr inactive | UBC13 confirm 54.5
C=C(C)CNC(=S)N=Nc1c(O)[nH]c2ccc([N+](=O)[O-])cc12	UBC13 inh 48.9 | Casp3 UBC13 ctr inactive | UBC13 confirm 46.8
CC1(C)CC2(CCO1)C(Nc1ccccc1)=NC(=S)N2CC(N)=O (stereo unspecified)	none
CCOc1ccc(C(=O)Nc2cccc3ncccc23)cc1Br	none
CCn1c(=O)[nH]c(=O)c2c(N)c(C(=O)c3cc(F)ccc3F)sc21	none
CCS(=O)(=O)NCCNc1ccc([N+](=O)[O-])cc1	none
CSc1sc(-c2nnc(SCC(=O)Nc3ccccc3)n2C)c2c1C=CCC2	UBC13 inh 54 | Casp3 UBC13 ctr inactive | UBC13 confirm inconclusive
CCC1(c2ccccc2)NC(=O)N(CC(=O)Nc2cc(Cl)ccc2N2CCN(C)CC2)C1=O (stereo unspecified)	UBC13 inh 86.9 (no result: MEKK3 PB1 HTS, MEKK2 mut-MEK5, MEKK2wt PB1 HTS, Rce1 inh) | Casp3 UBC13 ctr inactive | UBC13 confirm 65.8
Cc1ccc(S(=O)(=O)NCC(=O)OCC(=O)N2CCN(C(=O)c3ccco3)CC2)cc1C	none (no result: MEKK3 PB1 HTS, MEKK2 mut-MEK5, MEKK2wt PB1 HTS)
COc1cc2nc(N3CCNCC3)nc(N)c2cc1OC	UBC13 inh 106.8 | Casp3 UBC13 ctr inactive | UBC13 confirm 118.4
COc1cccc(NC(=O)CSc2nc3ccccc3c(=O)n2Cc2cccs2)c1	UBC13 inh 61 | Casp3 UBC13 ctr inactive | UBC13 confirm 58
CC(=O)COC(=O)c1cc(-c2ccc(C)cc2)nc2ccccc12	none (no result: Rce1 inh)
COc1ccc(-c2ccnc(-c3ccc(OCCCF)cc3)n2)cc1	none
NS(=O)(=O)c1ccc(CCNC(=O)c2cc(-c3ccco3)nc3ccccc23)cc1	UBC13 inh 51.1 (no result: MEKK3 PB1 HTS, MEKK2 mut-MEK5, MEKK2wt PB1 HTS, Rce1 inh) | Casp3 UBC13 ctr inactive | UBC13 confirm inactive
CC1CCCN(C(=O)CSc2cnc3ccccc3n2)C1 (stereo unspecified)	none
CCN(CC)CCNC(=O)c1c(C)n(-c2ccccc2)c2cc(Br)c(OC)cc12	UBC13 inh 51.5 | Casp3 UBC13 ctr inactive | UBC13 confirm 79.4
COc1ccc2nc(SCc3nc(N)nc(Nc4ccccc4)n3)[nH]c2c1	UBC13 inh 46.5 | Casp3 UBC13 ctr inactive | UBC13 confirm inactive
Cc1c(NC(=O)CCCCCN2C(=O)c3ccccc3C2=O)c(=O)n(-c2ccccc2)n1C	UBC13 inh 105.9 | Casp3 UBC13 ctr inactive | UBC13 confirm 110.1
COc1cccc(/C=N\NC(=O)c2sc(N)nc2C)c1OC	UBC13 inh 104.9 | Casp3 UBC13 ctr inactive | UBC13 confirm 109.6
CCN(CC(=O)Nc1c(F)cccc1F)C(=O)c1nc2nc(C)cc(C)n2n1	none (no result: MEKK3 PB1 HTS, MEKK2 mut-MEK5, MEKK2wt PB1 HTS, Rce1 inh)
COc1ccc(-c2c(-c3cc(OC)cc(OC)c3)n(C)c3ccc(Br)cc23)cc1	UBC13 inh 48.5 (no result: MEKK3 PB1 HTS, MEKK2 mut-MEK5, MEKK2wt PB1 HTS, Rce1 inh) | Casp3 UBC13 ctr inactive | UBC13 confirm inactive
COc1ccccc1OCCNC(=O)c1cccc(S(=O)(=O)N2CCN(Cc3ccccc3)CC2)c1	UBC13 inh 69.9 (no result: MEKK3 PB1 HTS, MEKK2 mut-MEK5, MEKK2wt PB1 HTS, Rce1 inh) | Casp3 UBC13 ctr inactive | UBC13 confirm 55.6
CCc1nnc(NC(=O)C2CC(=O)N(Cc3ccccc3)C2)s1 (stereo unspecified)	none
O=C(COC(=O)c1cc(S(=O)(=O)N2CCCCC2)ccc1N1CCOCC1)NC1CCS(=O)(=O)C1 (stereo unspecified)	none
COc1ccc(OC)c(C2C(C(=O)c3ccc(C)o3)=C(O)C(=O)N2CCN2CCOCC2)c1 (stereo unspecified)	none
COc1ccc(NC(=O)CSc2nc3ccsc3c(=O)n2CCCCCC(=O)O)cc1	UBC13 inh 62 | Casp3 UBC13 ctr inactive | UBC13 confirm 79
COc1ccc(NC(=O)CCNC(=O)c2ccco2)cc1Cl	none (no result: Rce1 inh)
